# PubChem BioAssay AID624429 (Broad Institute, 2012)
# Results with a measured potency or affinity are listed apart. Active and inactive are the calls of the source.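 Rule for the calls: active = viability loss with a fitted half-maximal dose at or below twice the top valid dose, in every repeat test; inconclusive = repeat tests disagree, or a flat partial loss, or a poor fit; inactive = all tests inactive, including signal rising instead of falling.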
# Experiment: SK-MEL-5 parental line viability, dose response, MITF inhibitor project, cell-based, CellTiter-Glo, dry powder, set 6 (AID 624429)
smiles,measurement,value
NC1=C(NS(=O)(=O)c2ccc(Br)s2)C(=O)c2ccccc2C1=O,outcome,inactive
